Inconclusive results are not listed. Activity calls are given as the source filed them. Unless noted, no rule for the calls is given here.

The nature of assay [1]: rapamycin-like changes in RPL19A-GFP expression – cell-based, S. cerevisiae, multiplex flow cytometry, primary screen (AID 1862; in the data active = percent of DMSO control GFP below about 86%;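 also: lower values mimic rapamycin by blocking the RPL19A rise seen in DMSO cells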). As to conditions: S. cerevisiae RPL19A-GFP strain, flow cytometry fluorescence, 3 h; at 10 µM; stronger effect = lower value.
The nature of assay [2]: TOR pathway GLN3 branch reporter MEP2-GFP changes – S. cerevisiae, multiplex flow cytometry, primary screen (AID 1867;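 active = GFP response, as percent of the DMSO control, above the screen-wide mean plus 3 SD, about 139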;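 also: median GFP channel fluorescence of barcode-gated MEP2-GFP cells measured by flow cytometry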). As to conditions: S. cerevisiae MEP2-GFP strain, 3 h, at 10 µM, stronger effect = higher value. In general terms: In flow cytometry, cells or beads pass a laser one at a time.
Assay [3] is described as follows: TOR pathway RTG branch CIT2 reporter changes – S. cerevisiae, GFP fusion, multiplex flow cytometry, primary screen (AID 1870;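 active = percent response above a set limit, the screen-wide mean plus 3 SD, cut at about 130% in these data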;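 also: barcoded CIT2-GFP strain pooled with four other GFP strains with rapamycin as positive control; median GFP fluorescence per well over plate mean of DMSO wells so 100% = DMSO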). As to conditions: S. cerevisiae CIT2-GFP expression, 3 h, at 10 µM, stronger effect = higher value.
A short description of assay [4]: TOR pathway LAP4-GFP level changes – S. cerevisiae, multiplex flow cytometry, primary screen (AID 1873;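 active = GFP signal, as percent of the solvent control, above the screen mean plus 3 SD, about 149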). As to conditions: S. cerevisiae LAP4-GFP expression, 3 h, at 10 µM, stronger effect = higher value.
Assay [5] is described as follows: reduced mouse 2C T cell binding to pMHC/ICAM-1 vesicles – MLPCN validation set, flow cytometry, LFA-1/ICAM-1 modulator project, pilot screen (AID 2523;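 active = response below a set limit, under 55% cells CD8-positive and vesicle-bound, and CD8 cells' 90th-percentile brightness under 279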;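 as to vesicle binding response: mean PE anti-B7-1 fluorescence of CD8+ cells relative to row control; 100% = QL9-loaded vesicles with DMSO vehicle in the same plate row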). As to conditions: 2C mouse CD8+ T cells, at 7 µM, stronger effect = lower value; double positive events: measured here: CD8+/vesicle+ event percentage.
For assay [6], the target named is Integrin beta-1 (Homo sapiens) + Integrin alpha-4 (Homo sapiens) (UniProt P13612+P05556). The assay is described as follows: alpha4beta1 integrin LIBS antibody binding reduction – U937 cells, HUTS-21 mAb, flow cytometry, validation set, VLA-4 allosteric modulator project, pilot screen (AID 2674;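 active = inhibition above 50%, about 3 SD of the validation set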;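 also: antibody binding induced by the VLA-4 ligand LDV present at three times its Kd; 0% = LDV ligand with antibody and no compound and 100% = antibody without LDV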). As to conditions: HUTS-21 LIBS mAb binding, at 6.7 µM, stronger effect = higher value.

A short description of assay [7]: calorie-restriction mimetic ROS inhibitors, yeast – validation compound set, pilot screen (AID 2706;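 active = superoxide response below 65% of plate, a cut near 3 SD across the whole screen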;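 also: yeast exposed to compound for one week at 30 degrees C before staining; 100% = mean of all compound wells on the same plate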). As to conditions: S. cerevisiae aging, superoxide DHE fluorescence; at 10 µM; stronger effect = lower value.
The target of assay [8] is Beta-adrenergic receptor kinase 1 (Homo sapiens) (UniProt P25098). Description: GRK2 binders displacing RNA aptamer, biochemical, validation, human GRK2, bead flow cytometry (AID 488806;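 active = aptamer binding inhibition above 30%, about 3 SD of noise from non-fluorescent compounds; inactive = inhibition at or below 30%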). As to conditions: bead-bound GRK2, FAM-aptamer displacement, at 10 µM, stronger effect = higher value.
Chain of Beta-adrenergic receptor kinase 1 (Homo sapiens) (P25098 whole entry, looked up): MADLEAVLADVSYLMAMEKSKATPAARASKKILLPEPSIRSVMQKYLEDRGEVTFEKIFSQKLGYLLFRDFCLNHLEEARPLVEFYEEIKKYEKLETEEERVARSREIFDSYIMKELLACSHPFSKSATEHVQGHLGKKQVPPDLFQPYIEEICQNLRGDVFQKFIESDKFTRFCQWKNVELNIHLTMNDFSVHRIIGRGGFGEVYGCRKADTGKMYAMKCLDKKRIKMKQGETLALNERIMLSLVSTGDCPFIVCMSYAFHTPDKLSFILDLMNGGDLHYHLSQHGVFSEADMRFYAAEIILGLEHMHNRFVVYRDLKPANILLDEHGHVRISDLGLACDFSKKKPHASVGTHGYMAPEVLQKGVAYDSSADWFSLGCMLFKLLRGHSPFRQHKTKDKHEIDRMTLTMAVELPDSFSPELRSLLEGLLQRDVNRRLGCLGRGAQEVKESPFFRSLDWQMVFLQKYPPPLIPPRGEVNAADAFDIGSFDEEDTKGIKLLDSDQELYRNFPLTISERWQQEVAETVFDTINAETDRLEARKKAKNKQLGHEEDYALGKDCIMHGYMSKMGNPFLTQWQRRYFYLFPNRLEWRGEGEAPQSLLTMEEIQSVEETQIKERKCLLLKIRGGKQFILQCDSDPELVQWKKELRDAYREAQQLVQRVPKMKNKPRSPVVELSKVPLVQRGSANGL
The target in assay [9] is AP-2 complex subunit beta (Homo sapiens) (UniProt P63010). Description: beta-arrestin/AP2 interaction blockers – biochemical, validation set, GST-AP2 beads, flow cytometry, pilot screen (AID 504541;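 active = inhibition above 54%, about 3 SD of non-fluorescent compounds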;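 also: AP2 carries R879A mutation and is captured from E. coli lysate; bead-bound FITC arrestin peptide fluorescence measuring arrestin peptide binding to AP2; 0% = DMSO wells and 100% = excess unlabeled arrestin peptide control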). As to conditions: FITC arrestin peptide, at 10 µM, stronger effect = higher value.
Chain of AP-2 complex subunit beta (Homo sapiens) (P63010 whole entry, looked up, one chain of several): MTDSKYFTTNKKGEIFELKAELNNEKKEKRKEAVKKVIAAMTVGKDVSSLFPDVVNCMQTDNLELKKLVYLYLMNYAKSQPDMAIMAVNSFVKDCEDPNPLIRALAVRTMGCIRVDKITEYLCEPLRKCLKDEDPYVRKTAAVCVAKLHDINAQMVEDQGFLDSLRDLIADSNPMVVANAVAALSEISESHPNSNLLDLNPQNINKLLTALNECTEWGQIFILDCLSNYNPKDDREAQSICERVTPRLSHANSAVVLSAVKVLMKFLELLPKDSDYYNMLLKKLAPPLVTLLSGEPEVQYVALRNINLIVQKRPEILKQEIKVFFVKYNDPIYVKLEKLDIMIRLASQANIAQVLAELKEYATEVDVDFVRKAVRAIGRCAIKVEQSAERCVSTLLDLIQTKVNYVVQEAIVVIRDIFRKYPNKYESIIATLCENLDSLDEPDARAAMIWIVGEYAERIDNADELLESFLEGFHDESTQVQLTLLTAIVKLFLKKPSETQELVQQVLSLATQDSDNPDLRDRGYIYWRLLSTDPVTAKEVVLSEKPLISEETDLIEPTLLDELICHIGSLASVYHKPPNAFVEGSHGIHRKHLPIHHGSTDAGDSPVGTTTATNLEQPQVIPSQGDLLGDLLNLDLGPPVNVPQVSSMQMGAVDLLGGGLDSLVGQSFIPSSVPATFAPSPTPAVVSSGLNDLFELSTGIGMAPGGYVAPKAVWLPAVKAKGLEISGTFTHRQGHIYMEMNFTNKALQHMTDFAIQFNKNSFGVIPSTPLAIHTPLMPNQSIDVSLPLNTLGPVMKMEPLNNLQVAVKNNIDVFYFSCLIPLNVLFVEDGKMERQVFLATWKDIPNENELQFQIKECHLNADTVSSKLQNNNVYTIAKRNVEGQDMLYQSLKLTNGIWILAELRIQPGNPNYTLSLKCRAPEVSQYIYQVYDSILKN
Assay [10] is described as follows: cytosolic pH regulators acting via V-ATPase – S. cerevisiae, pHLuorin, HTS validation (AID 504600; in the data active = response above about 15%;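 also: plate controls were DMSO for no effect and reference compound for full effect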). As to conditions: V-ATPase proton transport, at 10 µM, stronger effect = higher value.
Assay [11] concerns anti-desmoglein-3 scFv antibody binding to human DSG3. Description: blockers of pathogenic pemphigus antibody–desmoglein-3 binding – biochemical, validation compound set, bead-based, flow cytometry, pilot screen (AID 588368;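 active = binding below the plate cutoff, the plate median minus 3 SD, with a reading above zero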;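 also: signal is the median channel fluorescence of bead-bound GFP antibody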). As to conditions: Protein G beads, DSG3-Fc, scFv-GFP binding, at 10 µM, stronger effect = lower value.
The nature of assay [12]: Nile Red efflux blockade in pump-expressing yeast – validation compound set, multiplex, phenotypic, pilot screen (AID 588506;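 active = efflux inhibition above 0.42, the validation set average plus 4 SD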;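 also: Nile Red retained in cells so higher fluorescence means more efflux inhibition; 0 = negative control wells and 1 = enniatin B 25 µM full block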). As to conditions: S. cerevisiae pump-expressing triplex, Nile Red efflux flow cytometry; at 10 µM; stronger effect = higher value.
The target in assay [13] is ATP-binding cassette sub-family B member 6 (Homo sapiens) (UniProt Q9NP58). Description: blockers of ABCB6-driven porphyrin uptake – K562-ABCB6 cells, flow cytometry, validation set, pilot screen (AID 588550;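 active = inhibition above the screen-wide mean plus 3 SD, about 51%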;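 also: 0% = DMSO wells and 100% = benzethonium chloride 70 µM positive control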). As to conditions: K562-ABCB6 porphyrin accumulation, 1 h, at 10 µM, stronger effect = higher value.
Chain of ATP-binding cassette sub-family B member 6 (Homo sapiens) (Q9NP58 whole entry, looked up): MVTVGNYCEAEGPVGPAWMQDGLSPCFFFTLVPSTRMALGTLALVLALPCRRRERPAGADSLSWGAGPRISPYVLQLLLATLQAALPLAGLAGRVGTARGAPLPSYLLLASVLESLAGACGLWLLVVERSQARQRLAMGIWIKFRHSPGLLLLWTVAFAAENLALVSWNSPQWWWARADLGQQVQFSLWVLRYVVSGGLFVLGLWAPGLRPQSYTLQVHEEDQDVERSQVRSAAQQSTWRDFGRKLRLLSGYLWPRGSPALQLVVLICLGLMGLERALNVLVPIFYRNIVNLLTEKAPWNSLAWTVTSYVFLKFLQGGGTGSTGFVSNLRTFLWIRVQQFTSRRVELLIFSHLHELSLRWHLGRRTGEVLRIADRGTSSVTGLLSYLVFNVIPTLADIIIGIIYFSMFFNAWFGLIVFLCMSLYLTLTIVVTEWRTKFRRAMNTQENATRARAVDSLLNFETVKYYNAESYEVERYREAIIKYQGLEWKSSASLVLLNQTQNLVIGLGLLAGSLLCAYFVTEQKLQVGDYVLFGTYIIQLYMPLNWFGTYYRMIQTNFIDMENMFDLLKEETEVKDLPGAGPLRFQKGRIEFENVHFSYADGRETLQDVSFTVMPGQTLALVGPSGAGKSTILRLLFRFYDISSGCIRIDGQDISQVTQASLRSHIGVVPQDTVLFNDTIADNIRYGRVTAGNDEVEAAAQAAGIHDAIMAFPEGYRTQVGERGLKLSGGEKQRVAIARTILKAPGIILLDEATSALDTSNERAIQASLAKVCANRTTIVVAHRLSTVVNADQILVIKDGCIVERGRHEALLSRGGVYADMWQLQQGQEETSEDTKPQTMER
A short description of assay [14]: AML differentiation inducers, ER-HoxA9 marrow cells – cell-based, GFP/MAC1 double positive, flow cytometry, validation set, primary screen (AID 588685;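 active = differentiation response of at least 50%, scaled between solvent and reference control, from cells with both markers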;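 also: compound exposure lasts four days before antibody staining and flow analysis; 0% = DMSO wells and 100% = 5 µM fulvestrant positive control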). As to conditions: stronger effect = higher value.
Assay [15] relates to Botulinum neurotoxin type F light chain protease (Clostridium botulinum). The assay is described as follows: Clostridium botulinum type F light chain protease inhibitors, microsphere substrate cleavage, validation (AID 588459). As to conditions: multiplex microsphere protease substrate cleavage assay, flow cytometry; at 10 µM; stronger effect = higher value.
Assay [16] has as its target Botulinum neurotoxin type A (Clostridium botulinum) (UniProt P0DPI0). Description: BoNT/A light chain protease inhibitors, biochemical, multiplex microsphere flow cytometry, validation set (AID 588460). As to conditions: at 10 µM, stronger effect = higher value.
The target of assay [17] is Lethal factor (Bacillus anthracis) (UniProt P15917). The assay is described as follows: Bacillus anthracis lethal factor inhibition, microsphere flow cytometry protease assay, validation at 10 µM (AID 588461). As to conditions: multiplex microsphere protease cleavage assay, stronger effect = higher value.
Chain of Lethal factor (Bacillus anthracis) (P15917 whole entry, looked up): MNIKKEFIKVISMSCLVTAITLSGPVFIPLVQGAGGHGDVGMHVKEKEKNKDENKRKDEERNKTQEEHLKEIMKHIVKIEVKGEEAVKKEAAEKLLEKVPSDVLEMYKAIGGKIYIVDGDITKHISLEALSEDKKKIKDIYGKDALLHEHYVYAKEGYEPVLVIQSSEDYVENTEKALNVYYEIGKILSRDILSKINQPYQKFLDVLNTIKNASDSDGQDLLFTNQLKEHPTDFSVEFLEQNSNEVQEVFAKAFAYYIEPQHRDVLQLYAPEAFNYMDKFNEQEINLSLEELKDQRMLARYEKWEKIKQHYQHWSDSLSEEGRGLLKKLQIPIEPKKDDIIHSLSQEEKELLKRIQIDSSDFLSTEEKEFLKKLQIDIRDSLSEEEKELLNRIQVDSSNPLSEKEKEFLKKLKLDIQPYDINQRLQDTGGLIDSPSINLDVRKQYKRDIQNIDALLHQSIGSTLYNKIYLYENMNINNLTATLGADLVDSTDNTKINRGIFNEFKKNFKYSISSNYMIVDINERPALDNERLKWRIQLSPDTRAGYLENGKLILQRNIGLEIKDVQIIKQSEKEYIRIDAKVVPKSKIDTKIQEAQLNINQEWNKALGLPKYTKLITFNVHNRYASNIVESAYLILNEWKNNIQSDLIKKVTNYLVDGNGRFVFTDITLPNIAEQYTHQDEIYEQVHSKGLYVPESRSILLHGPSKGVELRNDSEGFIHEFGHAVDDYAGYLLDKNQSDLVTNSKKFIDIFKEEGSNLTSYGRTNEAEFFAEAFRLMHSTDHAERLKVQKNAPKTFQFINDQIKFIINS

Chain of Botulinum neurotoxin type A (Clostridium botulinum) (P0DPI0 whole entry, looked up): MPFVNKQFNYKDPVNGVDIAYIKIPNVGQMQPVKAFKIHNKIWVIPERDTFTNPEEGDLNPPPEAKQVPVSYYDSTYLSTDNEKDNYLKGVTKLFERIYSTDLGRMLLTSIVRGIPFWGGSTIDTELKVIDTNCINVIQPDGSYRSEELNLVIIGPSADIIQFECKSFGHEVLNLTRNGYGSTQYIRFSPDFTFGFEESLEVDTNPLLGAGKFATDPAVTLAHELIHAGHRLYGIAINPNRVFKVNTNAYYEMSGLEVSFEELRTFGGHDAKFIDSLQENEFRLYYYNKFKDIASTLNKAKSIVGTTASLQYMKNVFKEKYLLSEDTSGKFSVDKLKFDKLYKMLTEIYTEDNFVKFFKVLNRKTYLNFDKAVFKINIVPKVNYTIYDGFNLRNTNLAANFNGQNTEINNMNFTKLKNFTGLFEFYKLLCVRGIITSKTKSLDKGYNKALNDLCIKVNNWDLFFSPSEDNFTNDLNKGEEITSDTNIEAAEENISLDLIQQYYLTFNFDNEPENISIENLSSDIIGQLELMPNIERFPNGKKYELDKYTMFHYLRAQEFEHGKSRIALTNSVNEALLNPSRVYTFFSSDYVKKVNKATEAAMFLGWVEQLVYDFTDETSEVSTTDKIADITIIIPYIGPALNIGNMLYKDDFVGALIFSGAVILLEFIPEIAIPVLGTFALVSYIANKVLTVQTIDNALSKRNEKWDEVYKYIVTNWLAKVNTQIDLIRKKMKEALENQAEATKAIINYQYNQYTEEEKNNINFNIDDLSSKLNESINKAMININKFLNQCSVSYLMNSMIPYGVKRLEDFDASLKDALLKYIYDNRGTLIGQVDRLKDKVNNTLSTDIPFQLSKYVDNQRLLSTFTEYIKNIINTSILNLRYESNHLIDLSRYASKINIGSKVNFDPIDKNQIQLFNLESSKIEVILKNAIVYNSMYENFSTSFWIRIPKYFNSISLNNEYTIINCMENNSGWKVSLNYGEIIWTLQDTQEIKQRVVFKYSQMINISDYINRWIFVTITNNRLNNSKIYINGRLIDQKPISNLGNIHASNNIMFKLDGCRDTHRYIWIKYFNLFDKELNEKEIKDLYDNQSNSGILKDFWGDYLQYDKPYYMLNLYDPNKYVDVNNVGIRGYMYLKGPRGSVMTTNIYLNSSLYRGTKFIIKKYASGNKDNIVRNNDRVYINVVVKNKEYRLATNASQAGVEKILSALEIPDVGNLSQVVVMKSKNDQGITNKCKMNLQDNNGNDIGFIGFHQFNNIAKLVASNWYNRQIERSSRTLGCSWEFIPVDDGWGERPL

For `S=C1NCCN1`, the percent of DMSO control GFP in assay [1] is 99.1% (inactive). In addition, the GFP response vs DMSO was 109% (inactive) in [2] and 102% (inactive) in assay [4]. Besides, the percent response of DMSO control in [3] was 97.9% (inactive). The molecule also showed a double positive events in [5] of 65.7%. Moreover, in assay [5], the vesicle binding response was 186% (inactive). Moreover, the inhibition in assay [6] is 6.29% (inactive); in [9], 24.8% (inactive); in [13], 14% (inactive). Further, the superoxide response (% of plate) in [7] was 98.2% (inactive). Also, the aptamer binding inhibition in assay [8] was 3% (inactive). Also, the response in [10] was -0.28% (inactive). Besides, in assay [11], the binding (% of control) was 98% (inactive). The efflux inhibition (fraction of control) in assay [12] is 0.63 (active). Also, the differentiation response in assay [14] was -0.2% (inactive).
`NCC1(c2ccc3c(c2)OCCO3)CCCC1`: the percent of DMSO control GFP in assay [1] was 98.3% (inactive). The GFP response vs DMSO is 101% (inactive) in assay [2] and 89.3% (inactive) in assay [4]. Also, in assay [3], the percent response of DMSO control is 97.9% (inactive). In addition, the double positive events in assay [5] amounted to 60.7%. In [5], the vesicle binding response is 107% (inactive). Further, the inhibition was -51.5% (inactive) in [6]; 6.32% (inactive) in assay [9]; 0.5% (inactive) in assay [15]; -0.6% (inactive) in assay [16]; 0.5% (inactive) in assay [17]; 6% (inactive) in [13]. Also, in assay [7], the superoxide response (% of plate) was 101% (inactive). In assay [8], the aptamer binding inhibition is 1% (inactive). Besides, in assay [10], the response was -0.06% (inactive). Further, the binding (% of control) in assay [11] is 98.8% (inactive). The efflux inhibition (fraction of control) in [12] was 0.06 (inactive). The differentiation response in [14] is 1.41% (inactive).
Regarding `Cc1cc(Cl)ccc1OCC(=O)O`, the percent of DMSO control GFP in assay [1] is 96.8% (inactive). Also, the values for the GFP response vs DMSO in [2] and in assay [4] were 93.8% (inactive) and 105% (inactive), respectively. The percent response of DMSO control in assay [3] was 109% (inactive). Also, the double positive events in [5] came to 60.3%. Further, in assay [5], the vesicle binding response is 188% (inactive). The inhibition is 7.22% (inactive) in assay [6]; -8.4% (inactive) in assay [9]; -6.1% (inactive) in assay [15]; -0.1% (inactive) in assay [16]; 2.4% (inactive) in [17]; 10% (inactive) in [13]. In addition, the superoxide response (% of plate) in assay [7] is 108% (inactive). Besides, the aptamer binding inhibition in assay [8] was -4% (inactive). In addition, the response in assay [10] was -14.2% (inactive). In addition, the binding (% of control) in assay [11] is 111% (inactive). The efflux inhibition (fraction of control) in assay [12] is -0.35 (inactive). The differentiation response in assay [14] is -24.4% (inactive).
On to `CN[C@H]1C[C@H]2O[C@@](C)([C@H]1OC)n1c3ccccc3c3c4c(c5c6ccccc6n2c5c31)C(=O)NC4`, for which, in assay [1], the percent of DMSO control GFP is 104% (inactive). Moreover, the GFP response vs DMSO was 105% (inactive) in assay [2] and 84.1% (inactive) in assay [4]. Further, the percent response of DMSO control in assay [3] was 107% (inactive). In addition, the double positive events in assay [5] was found to be 64%. The vesicle binding response in assay [5] was 105% (inactive). For the same molecule, the inhibition is -86.6% (inactive) in [6], 0.54% (inactive) in [9], 6.2% (inactive) in assay [17] and -76% (inactive) in assay [13]. In assay [10], the response is 1.34% (inactive). Moreover, the efflux inhibition (fraction of control) in [12] was 0.14 (inactive). In addition, the differentiation response in [14] was 12% (inactive).
Turning to `Cc1ccc2c(c1)C1CN(C)CCC1N2C(=O)Nc1cccc(Cl)c1` (configuration not stated), in [1], the percent of DMSO control GFP is 99.5% (inactive). The GFP response vs DMSO in [2] is 102% (inactive); in assay [4], 95.4% (inactive). Moreover, the percent response of DMSO control in assay [3] was 109% (inactive). In assay [5], this molecule yielded a double positive events of 56.9%. In assay [5], the vesicle binding response is 242% (inactive). In addition, the inhibition in [6] is 30.5% (inactive); in assay [9], 27.7% (inactive); in assay [15], -0.9% (inactive); in assay [16] it was -0.1% (inactive); in assay [17], 0% (inactive); in assay [13], 4% (inactive). Also, the superoxide response (% of plate) in assay [7] was 93.4% (inactive). In assay [8], the aptamer binding inhibition was -3% (inactive). In addition, the response in assay [10] is -6.89% (inactive). Moreover, the binding (% of control) in [11] was 102% (inactive). The efflux inhibition (fraction of control) in assay [12] is -0.09 (inactive). The differentiation response in assay [14] was -18% (inactive).

As usually defined, the inhibition is the change of the read-out against control, counted positive when it falls.
